Data taken from the supplement of paper PMC6555819.

Legend:
Assay in all cases: PBM binding z-score (relative to random genomic background probes); higher = stronger binding; sequences stand for … in GC…GCGATTGACAGCGTAGAATGAAGG
[1] = test system: FXR:RXRa (NR concentration 270 nM, RXRa partner concentration 90 nM)
How it was run: (§1)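 Custom Agilent 4×180K protein-binding microarrays carried double-stranded probes, each with a 34-nt variable region. These regions held direct-repeat seeds, single-nucleotide variants, half-site ablations and random human genomic background sequences. Ligand-free nuclear receptor dimers were incubated on the arrays for 1 h, antibodies against each partner (one per run) detected binding, and scanned fluorescence was regression-normalized. Binding z-scores take the random background probes as reference.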

[2] = test system: LXRa:RXRa (NR concentration 270 nM, RXRa partner concentration 90 nM)
How it was run: as §1

[3] = test system: LXRa homodimer (NR concentration 270 nM)
How it was run: as §1

[4] = test system: LXRb:RXRa (NR concentration 270 nM, RXRa partner concentration 90 nM)
How it was run: as §1

[5] = test system: LXRb homodimer (NR concentration 270 nM)
How it was run: as §1

[6] = test system: PPARa:RXRa (NR concentration 270 nM, RXRa partner concentration 90 nM)
How it was run: as §1

[7] = test system: PPARg:RXRa (NR concentration 180 nM, RXRa partner concentration 90 nM)
How it was run: as §1

[8] = test system: PPARg:RXRa 270nM:90nM, anti-RXR (NR concentration 270 nM, RXRa partner concentration 90 nM)
How it was run: as §1

[9] = test system: PPARg:RXRa 30nM:10nM, anti-RXR (NR concentration 30 nM, RXRa partner concentration 10 nM)
How it was run: as §1

[10] = test system: PPARg:RXRa 90nM:30nM, anti-RXR (NR concentration 90 nM, RXRa partner concentration 30 nM)
How it was run: as §1

[11] = test system: PPARg:RXRa DBDmut IVT, anti-RXR (DBD mutation: RXRa K156A/R161A, NR concentration 270 nM, RXRa partner concentration 90 nM)
How it was run: as §1

[12] = test system: PPARg:RXRa IVT, anti-PPARg (NR concentration 270 nM, RXRa partner concentration 90 nM)
How it was run: as §1

[13] = test system: PPARg DBDmut:RXRa IVT, anti-PPARg (DBD mutation: PPARg1 K132A/R137A, NR concentration 270 nM, RXRa partner concentration 90 nM)
How it was run: as §1

[14] = test system: PPARg DBDmut IVT, anti-PPARg (DBD mutation: PPARg1 K132A/R137A, NR concentration 270 nM)
How it was run: as §1

[15] = test system: PPARg homodimer (NR concentration 180 nM)
How it was run: as §1

[16] = test system: PXR:RXRa (NR concentration 270 nM, RXRa partner concentration 90 nM)
How it was run: as §1

[17] = test system: PXR homodimer (NR concentration 270 nM)
How it was run: as §1

[18] = test system: RARa:RXR (NR concentration 270 nM, RXRa partner concentration 90 nM)
How it was run: as §1

[19] = test system: RARa homodimer (NR concentration 270 nM)
How it was run: as §1

[20] = test system: RARb:RXRa (NR concentration 270 nM, RXRa partner concentration 90 nM)
How it was run: as §1

Sequence | PBM binding z-score [1] | PBM binding z-score [2] | PBM binding z-score [3] | PBM binding z-score [4] | PBM binding z-score [5] | PBM binding z-score [6] | PBM binding z-score [7] | PBM binding z-score [8] | PBM binding z-score [9] | PBM binding z-score [10] | PBM binding z-score [11] | PBM binding z-score [12] | PBM binding z-score [13] | PBM binding z-score [14] | PBM binding z-score [15] | PBM binding z-score [16] | PBM binding z-score [17] | PBM binding z-score [18] | PBM binding z-score [19] | PBM binding z-score [20]
CCTATTAGTGGACCATAAGGGCAACCGAAGCTCG | 0.107 | 0.131 | 0.000985 | 0.0463 | 0.134 | 0.591 | 0.711 | 1.08 | 0.116 | 0.489 | 1.43 | 0.991 | 0.0446 | -0.555 | 0.856 | 0.215 | 0.612 | 0.424 | 0.803 | 1.22
CAAACTAGGTCAAGGTCAATGTCGGTTTGTGCCA | 6.03 | 5 | 3.19 | 4.14 | 1.08 | 5.94 | 9.35 | 7.99 | 6.08 | 8.16 | 8.55 | 8.45 | 5.91 | 4.78 | 4.97 | 4.89 | 2.16 | 4.96 | 2.18 | 5.03
TCTCGGAGGACCCGAAAGGTCAGAGCTCGACATC | 2.35 | 2.99 | 1.17 | 2.77 | -0.541 | 3.34 | 0.565 | 2.23 | 2.07 | 2.11 | 1.1 | 0.853 | -0.22 | -0.929 | 1.7 | 3.45 | -0.23 | 4.13 | 0.185 | 3.68
AATACAGGGTCACTCGGCCAGAGTAGGTACGAAT | 6.58 | 5.13 | 1.19 | 4.06 | 1.03 | 5.6 | 6.87 | 5.81 | 2.53 | 4.66 | 3.09 | 5.09 | 2.08 | 1.63 | 2.92 | 3.49 | 0.336 | 4.66 | 0.723 | 4.39
CCAGACAGGTGAGAAGGTAACTTAGCCTCGATTA | 0.0387 | 0.133 | -0.108 | 0.0826 | -0.355 | 0.501 | 0.351 | 0.351 | -0.0164 | 0.0696 | 0.936 | 0.458 | 0.104 | -0.619 | 1.19 | -0.169 | 0.402 | 0.0746 | 0.973 | 0.689
CATACAGGGTCAGCTAGGCCAAAGTAGGGACGGC | 4.83 | 3.04 | 0.0314 | 2.39 | 0.557 | 4.4 | 3.32 | 3.26 | 0.781 | 1.85 | 0.935 | 2.57 | 0.812 | 0.367 | 1.48 | 2.55 | 0.23 | 3.25 | 0.847 | 4.14
TCTAGTTGGTCAGGGAGGTCACACACGACGGGTA | 3.15 | 3.3 | 2.44 | 3.24 | 1.66 | 3.72 | 2.28 | 3.13 | 3.27 | 3.23 | 2.21 | 3.14 | 0.418 | 0.586 | 2.66 | 4.14 | 1.55 | 4.2 | 1.51 | 3.63
